Where “and” joins values, the source holds several entries; their conditions need not be identical. Equal entries are not always repeated. Results filed as inconclusive are left out. A call without a number means that no potency is given here. The source holds several records for some structures; these can differ, active in one and inactive in another. Calls of active or inactive are those of the source. The call rests on the fitted dose curve; in most records, active means well fitted curve in the direction sought with a large enough effect in the repeat runs; inconclusive means weak or mixed curves; inactive means no such curve, though single readings can be large; an effect the other way counts as inactive or inconclusive.
Key:
[1] = A CellTox Green Cytotoxicity Assay to monitor cytotoxicity in HEK293 cells - 8 hour (AID 1224884); further: nearly all actives have a fitted effect of over 35% in size; further: potency means the concentration at half of the fitted maximal effect
Summary of the method: (§1)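 Cytotoxicity was tracked continuously in HEK293 cells by a DNA-binding dye excluded from viable cells. Compounds were transferred in DMSO 5 h after seeding; fluorescence was recorded at intervals up to 40 h.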

[2] = qHTS RealTime-Glo MT Cell Viability Assay in HepG2 cells - 16 hour (AID 1224885); further: nearly all actives have a fitted effect of over 50% in size; further: potency means the concentration at half of the fitted maximal effect
Summary of the method: (§2)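 Cells + NanoLuc/prosubstrate dispensed (600 cells/well) → 5 h at 37 C/5% CO2 → compounds in DMSO transferred → 40 h incubation at 37 C, luminescence read at 0, 8, 16, 24, 32, 40 h.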

[3] = qHTS RealTime-Glo MT Cell Viability Assay in HEK293 cells - 24 hour (AID 1224886); further: nearly all actives have a fitted effect of over 50% in size; further: potency means the concentration at half of the fitted maximal effect; on activity change, negative = cytotoxicity: top concentration of the series differs between compounds
Summary of the method: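 Tox21 10K qHTS, HEK293, 600 cells/well, RealTime-Glo reagent co-dispensed with cells; 5 h preincubation, compound by pintool, 37 C, luminescence at 0–40 h.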

[4] = qHTS RealTime-Glo MT Cell Viability Assay in HEK293 cells - 8 hour (AID 1224887); further: nearly all actives have a fitted effect of over 50% in size; further: potency means the concentration at half of the fitted maximal effect; on activity change, negative = cytotoxicity: top concentration of the series differs between compounds
Summary of the method: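 Nonlytic bioluminescent viability monitoring. HEK293 at 600 cells/well with reagent; 5 h settle; compound transfer by pintool; plates held at 37 C and read at set time points.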

[5] = A CellTox Green Cytotoxicity Assay to monitor cytotoxicity in HEK293 cells - 16 hour (AID 1224888); further: nearly all actives have a fitted effect of over 35% in size; further: potency means the concentration at half of the fitted maximal effect
Summary of the method: as §1

[6] = qHTS RealTime-Glo MT Cell Viability Assay in HepG2 cells - 0 hour (AID 1224889); further: nearly all actives have a fitted effect of over 50% in size
Summary of the method: as §2

[7] = A CellTox Green Cytotoxicity Assay to monitor cytotoxicity in HepG2 cells - 8 hour (AID 1224890); further: nearly all actives have a fitted effect of over 45% in size; further: potency means the concentration at half of the fitted maximal effect
Summary of the method: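 Real-time, homogeneous cytotoxicity readout: dead-cell DNA staining by CellTox Green in HepG2 monolayers, fluorescence measured at timed intervals up to 40 h of continuous compound exposure.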

[8] = qHTS assay to identify small molecule antagonists of the estrogen receptor alpha (ER-alpha) signaling pathway using the BG1 cell line in the presence of 0.1 nM 17-beta-estradiol - cell viability counter screen (AID 1259241); further: nearly all actives have a fitted effect of over 40% in size; further: potency means the concentration at half of the fitted maximal effect
Summary of the method: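 CellTiter-Fluor read (30 min, 37C) on ER-alpha/ERE-luc VM7Luc4E2 cells; 22 hr compound treatment; agonist 0.1 nM E2 final; same-well multiplex.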

[9] = qHTS assay to identify small molecule antagonists of the androgen receptor (AR) signaling pathway using the MDA cell line in the presence of 0.5 nM R1881 - cell viability counter screen (AID 1259242); further: nearly all actives have a fitted effect of over 45% in size; further: potency means the concentration at half of the fitted maximal effect
Summary of the method: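 Cytotoxicity toward MDA-kb2 cells is measured by CellTiter-Fluor live-cell protease fluorescence after 16 hr compound exposure at 37C in the presence of 0.5 nM R1881 stimulator.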

[10] = target: Androgen receptor (Homo sapiens) (UniProt P10275); test: qHTS assay to identify small molecule antagonists of the androgen receptor (AR) signaling pathway using the MDA cell line in the presence of 0.5 nM R1881 (AID 1259243); further: nearly all actives have a fitted effect of over 50% in size; further: potency means the concentration at half of the fitted maximal effect
Sequence of Androgen receptor (Homo sapiens) (P10275 whole entry, looked up): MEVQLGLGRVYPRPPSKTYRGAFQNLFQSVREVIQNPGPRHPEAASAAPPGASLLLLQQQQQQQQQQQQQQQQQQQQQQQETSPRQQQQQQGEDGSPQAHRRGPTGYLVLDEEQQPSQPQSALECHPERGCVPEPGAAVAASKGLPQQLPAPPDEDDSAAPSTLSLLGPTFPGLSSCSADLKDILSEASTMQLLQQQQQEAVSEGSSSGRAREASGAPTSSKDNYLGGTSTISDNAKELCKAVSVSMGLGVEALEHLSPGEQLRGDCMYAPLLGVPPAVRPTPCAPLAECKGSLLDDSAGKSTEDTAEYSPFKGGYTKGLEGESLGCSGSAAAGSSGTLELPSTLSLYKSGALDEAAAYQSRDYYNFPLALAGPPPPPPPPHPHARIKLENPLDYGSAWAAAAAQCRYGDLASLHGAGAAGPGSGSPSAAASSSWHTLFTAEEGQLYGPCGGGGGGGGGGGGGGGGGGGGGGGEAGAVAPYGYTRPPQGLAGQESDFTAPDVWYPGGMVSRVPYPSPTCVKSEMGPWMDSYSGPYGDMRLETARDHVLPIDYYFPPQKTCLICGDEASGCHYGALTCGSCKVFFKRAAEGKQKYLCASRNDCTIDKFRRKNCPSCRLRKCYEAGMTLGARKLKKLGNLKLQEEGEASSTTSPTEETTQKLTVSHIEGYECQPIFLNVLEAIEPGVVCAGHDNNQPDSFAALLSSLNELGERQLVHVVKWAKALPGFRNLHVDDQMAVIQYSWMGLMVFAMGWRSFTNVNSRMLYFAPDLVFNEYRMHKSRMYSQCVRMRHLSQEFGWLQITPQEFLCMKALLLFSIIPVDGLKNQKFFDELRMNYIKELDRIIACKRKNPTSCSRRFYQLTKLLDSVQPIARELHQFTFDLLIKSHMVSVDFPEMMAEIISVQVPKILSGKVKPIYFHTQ
Summary of the method: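 Steps: seed MDA-kb2 cells, incubate 5 hr at 37C; pin-transfer compounds in DMSO; add R1881 to 0.5 nM final; incubate 16 hr; add ONE-Glo, wait 30 min at room temperature; read luminescence.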

With `CCC1CCCCC1` the Potency [1] was “inactive”, the Potency [2] was “inactive” and the Potency [3] was “inactive”. The Potency [4] was “inactive”, the Potency [5] was “inactive” and the Potency [6] was “inactive”. For the same molecule, the Potency [7] was “inactive”, the Potency [8] was “inactive” and the Potency [9] was “inactive”. For the same molecule, the Potency [10] was “inactive”.

For `CCCCNc1c(C(=O)OCC)c(C)nc2c1cnn2CC`, the Potency [1] was “inactive”, the Potency [2] was “inactive” and the Potency [3] was 12 µM (active). The Potency [4] was 13.4 µM (active), the Potency [5] was “inactive” and the Potency [6] was “inactive”. The Potency [7] was “inactive”, the Potency [8] was “inactive” and the Potency [9] was “inactive”.

With `CCN(CC)c1ccc(N)cc1` the Potency [1] was “inactive”, the Potency [2] was 50.3 µM (active) and the Potency [3] was 22.5 µM (active). For the same molecule, the Potency [4] was 20 µM (active), the Potency [5] was “inactive” and the Potency [6] was “inactive”. For the same molecule, the Potency [7] was “inactive”, the Potency [8] was 17.7 µM (active) and the Potency [9] was 17.7 µM (active).

In the case of `Cc1cccc(N(C)C)c1`, the Potency [1] is reported as “inactive”, the Potency [2] is reported as “inactive” and the Potency [3] is reported as “inactive”. For the same molecule, the Potency [4] was “inactive”, the Potency [5] was “inactive” and the Potency [6] was “inactive”. The Potency [7] was “inactive”, the Potency [8] was “inactive” and the Potency [9] was “inactive”. For the same molecule, the Potency [10] was “inactive”.

In the case of `OCCC(O)CO` (centres undefined), the Potency [1] is reported as “inactive”, the Potency [2] is reported as “inactive” and the Potency [3] is reported as “inactive”. The Potency [4] was “inactive”, the Potency [5] was “inactive” and the Potency [6] was “inactive”. The Potency [7] was “inactive”, the Potency [8] was “inactive” and the Potency [9] was “inactive”.

In the case of `CCCCCCCCCCc1ccccc1`, the Potency [1] is reported as “inactive”, the Potency [2] is reported as “inactive” and the Potency [3] is reported as “inactive”. For the same molecule, the Potency [4] was “inactive”, the Potency [5] was “inactive” and the Potency [6] was “inactive”. The Potency [7] was “inactive”, the Potency [8] was “inactive” and the Potency [9] was “inactive”.

With `COc1cc(C(=O)NS(=O)(=O)c2ccccc2C)ccc1Cc1cn(C)c2ccc(NC(=O)OC3CCCC3)cc12` the Potency [1] was “inactive”, the Potency [2] was “inactive” and the Potency [3] was “inactive”. The Potency [4] was “inactive”, the Potency [5] was “inactive” and the Potency [6] was “inactive”. For the same molecule, the Potency [7] was “inactive”, the Potency [8] was “inactive” and the Potency [9] was “inactive”.

For `c1cc[nH]c1`, the Potency [1] was “inactive”, the Potency [2] was “inactive” and the Potency [3] was “inactive”. The Potency [4] was “inactive”, the Potency [5] was “inactive” and the Potency [6] was “inactive”. For the same molecule, the Potency [7] was “inactive”, the Potency [8] was “inactive” and the Potency [9] was “inactive”. For the same molecule, the Potency [10] was “inactive”.

With `CCC1(c2cnc[nH]2)Cc2ccccc2C1` the Potency [1] was “inactive”, the Potency [2] was “inactive” and the Potency [3] was “inactive”. For the same molecule, the Potency [4] was “inactive”, the Potency [5] was “inactive” and the Potency [6] was “inactive”. For the same molecule, the Potency [7] was “inactive”.

For `Clc1ccc(C(c2ccccc2Cl)C(Cl)Cl)cc1` (centres undefined), the Potency [1] was “inactive”, the Potency [2] was “inactive” and the Potency [3] was 38.9 µM (active) and inactive. The Potency [4] was “inactive”, the Potency [5] was “inactive” and the Potency [6] was “inactive”. The Potency [7] was “inactive”, the Potency [8] was “inactive” and the Potency [9] was “inactive”.

For `[O]=[Zr]`, the Potency [1] was “inactive”, the Potency [2] was “inactive” and the Potency [3] was “inactive”. For the same molecule, the Potency [4] was “inactive”, the Potency [5] was “inactive” and the Potency [6] was “inactive”. The Potency [7] was “inactive”, the Potency [8] was “inactive” and the Potency [9] was “inactive”.

In the case of `CCCCCCCCC(C)=O`, the Potency [1] is reported as “inactive”, the Potency [2] is reported as “inactive” and the Potency [3] is reported as “inactive”. For the same molecule, the Potency [4] was “inactive”, the Potency [5] was “inactive” and the Potency [6] was “inactive”. The Potency [7] was “inactive”, the Potency [8] was “inactive” and the Potency [9] was “inactive”. For the same molecule, the Potency [10] was “inactive”.

In the case of `C/C=C/CO`, the Potency [1] is reported as “inactive”, the Potency [2] is reported as “inactive” and the Potency [3] is reported as “inactive”. The Potency [4] was “inactive”, the Potency [5] was “inactive” and the Potency [6] was “inactive”. For the same molecule, the Potency [7] was “inactive”, the Potency [9] was “inactive” and the Potency [10] was “inactive”.

In the case of `OCCN1CN(CCO)CN(CCO)C1`, the Potency [1] is reported as “inactive”, the Potency [2] is reported as “inactive” and the Potency [3] is reported as “inactive”. The Potency [4] was “inactive”, the Potency [5] was “inactive” and the Potency [6] was “inactive”. The Potency [7] was “inactive” and the Potency [9] was “inactive”.

With `O=C1C=CC(=O)N1c1ccccc1` the Potency [1] was 24.5 µM (active), the Potency [2] was 15.5 µM (active) and the Potency [3] was 12.3 µM (active). For the same molecule, the Potency [4] was 43.6 µM (active), the Potency [5] was 13.8 µM (active) and the Potency [6] was “inactive”. The Potency [7] was 34.7 µM (active), the Potency [8] was 61.1 µM (active) and the Potency [9] was 61.1 µM (active). For the same molecule, the Potency [10] was 30.6 µM (active).

With `C=C/C=C/C=C/CCCCC` the cytotoxicity increase [1] was -3.53% [at 15.8 µM] (inactive), the activity change, negative = cytotoxic [2] was -10.1% [at 15.8 µM] (inactive) and the activity change, negative = cytotoxicity [3] was 13% [at 15.8 µM] (inactive). The activity change, negative = cytotoxicity [4] was -1.22% [at 15.8 µM] (inactive), the activity change [5] was -0.0444% [at 15.8 µM, stronger effect = higher value] (inactive) and the activity change, negative = cytotoxicity [6] was -16.9% [at 15.8 µM] (inactive). For the same molecule, the cytotoxicity increase [7] was -1.01% [at 15.8 µM] (inactive), the activity change, negative = cytotoxicity [8] was -4.24% [at 19 µM] (inactive) and the viability change, negative = cytotoxic [9] was -0.871% [at 19 µM] (inactive). The activity, negative = inhibition [10] was 3% [at 19 µM] (inactive).

For `O=CC1CC1`, the Potency [1] was “inactive”, the Potency [2] was “inactive” and the Potency [3] was “inactive”. The Potency [4] was “inactive”, the Potency [5] was “inactive” and the Potency [6] was “inactive”. The Potency [7] was “inactive”, the Potency [8] was “inactive” and the Potency [9] was “inactive”. For the same molecule, the Potency [10] was “inactive”.

For `C=C(C)CCCC`, the Potency [1] was “inactive”, the Potency [2] was “inactive” and the Potency [3] was “inactive”. For the same molecule, the Potency [4] was “inactive”, the Potency [5] was “inactive” and the Potency [6] was “inactive”. For the same molecule, the Potency [7] was “inactive”, the Potency [8] was “inactive” and the Potency [9] was “inactive”. For the same molecule, the Potency [10] was “inactive”.

In the case of `NC(=O)c1ccccc1N`, the Potency [1] is reported as “inactive”, the Potency [2] is reported as “inactive” and the Potency [3] is reported as “inactive”. For the same molecule, the Potency [4] was “inactive”, the Potency [5] was “inactive” and the Potency [6] was “inactive”. For the same molecule, the Potency [7] was “inactive”, the Potency [8] was “inactive” and the Potency [9] was “inactive”. For the same molecule, the Potency [10] was “inactive”.

In the case of `NC(=O)C(=O)N/N=C/c1ccc([N+](=O)[O-])o1`, the Potency [1] is reported as “inactive”, the Potency [2] is reported as “inactive” and the Potency [3] is reported as “inactive”. The Potency [4] was “inactive”, the Potency [5] was “inactive” and the Potency [6] was “inactive”. For the same molecule, the Potency [7] was “inactive”, the Potency [9] was “inactive” and the Potency [10] was “inactive”.

In the case of `CCOCOCC`, the Potency [1] is reported as “inactive”, the Potency [2] is reported as “inactive” and the Potency [3] is reported as “inactive”. For the same molecule, the Potency [4] was “inactive”, the Potency [5] was “inactive” and the Potency [6] was “inactive”. The Potency [7] was “inactive”, the Potency [8] was “inactive” and the Potency [9] was “inactive”. For the same molecule, the Potency [10] was “inactive”.

For `CCCCCCCOC(=O)c1ccc(O)cc1`, the Potency [1] was “inactive”, the Potency [2] was “inactive” and the Potency [3] was 24.6 µM (active) and 21.9 µM (active). The Potency [4] was 21.9 µM (active), the Potency [5] was “inactive” and the Potency [6] was “inactive”. For the same molecule, the Potency [7] was “inactive and 38.9 µM (active)” and the Potency [9] was “inactive”.

With `CCOC(OCC)C(=O)c1ccccc1` the Potency [1] was “inactive”, the Potency [2] was “inactive” and the Potency [3] was “inactive”. For the same molecule, the Potency [4] was “inactive”, the Potency [5] was “inactive” and the Potency [6] was “inactive”. For the same molecule, the Potency [7] was “inactive”, the Potency [8] was “inactive” and the Potency [9] was “inactive”. For the same molecule, the Potency [10] was “inactive”.

For `COc1cccc(OC)c1O`, the Potency [1] was “inactive”, the Potency [2] was “inactive” and the Potency [3] was “inactive”. The Potency [4] was “inactive”, the Potency [5] was “inactive” and the Potency [6] was “inactive”. The Potency [7] was “inactive”, the Potency [8] was “inactive” and the Potency [9] was “inactive”. The Potency [10] was “inactive”.

Source: PubChem BioAssay (Tox21)
